Assay outcomes deposited in PubChem by several laboratories.
Hits are enriched below; roughly 3.9% of the tested compounds scored in any of these assays.
FBA Mtb inh = inhibitors of M. tuberculosis fructose-bisphosphate aldolase | purified M. tuberculosis FBA, fluorescence read-out | inhibition, % at 1 µM | 360,000 tested, 2.3% active; in the data active = inhibition above about 27%
Target sequence (P9WQA3 whole entry, looked up): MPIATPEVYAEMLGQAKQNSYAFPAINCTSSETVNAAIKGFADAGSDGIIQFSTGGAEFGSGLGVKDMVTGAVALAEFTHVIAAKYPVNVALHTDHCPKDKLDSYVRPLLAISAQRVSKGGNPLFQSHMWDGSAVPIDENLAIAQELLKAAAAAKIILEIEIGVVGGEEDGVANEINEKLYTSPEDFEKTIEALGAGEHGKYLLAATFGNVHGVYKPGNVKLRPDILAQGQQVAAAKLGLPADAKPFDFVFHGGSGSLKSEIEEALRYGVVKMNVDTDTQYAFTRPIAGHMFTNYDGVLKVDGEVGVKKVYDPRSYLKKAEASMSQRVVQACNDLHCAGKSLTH
Vc quorum ag-1 = inducers of Vibrio cholerae quorum light production without autoinducers; V. cholerae BH1578 lux reporter, luminescence, 6 h; activation, % at 18.7 µM; 350,000 tested, 0.16% active; AID 588436; in the data active = activation mostly above about 9.7%, no sharp cut-off
CCHF vOTU inh = CCHFV vOTU protease inhibition | Pep-AMC fluorescence | 370,000 tested, 0.55% active | inhibition, % at 11.5 µM | AID 651958
GDH-TPI counter = GDH-TPI coupled enzyme inhibition counter-screen; GDH-TPI coupled enzyme counterscreen, NADH absorbance; inhibition, % at 4.8 µM; 360,000 tested, 1.2% active; AID 588335
Vc quorum ag-2 = induces V. cholerae light production without autoinducers; shares compounds with Vc quorum ag-1; V. cholerae BH1578 lux reporter, luminescence, 6 h; activation, % at 50 µM; 620 tested, under 10 active; AID 602243; call rule not given here
HeLa 24h tox = kills HeLa cells within 24 hours. shares compounds with Vc quorum ag-1. HeLa viability, CellTiter-Glo ATP luminescence. activity change, negative = cytotoxicity, % at 35 µM. 25 tested, under 10 active. AID 624140;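 active = signal drop with fitted half-maximal concentration at or below twice the highest valid dose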
Large screens that a line does not name were inactive (follow-up assays come after a bar, where shown). Rule as the data show it, unless noted: active = inhibition above about 30%; inactive = the rest.

CCOC(=O)c1cnc2nc(C(F)(F)F)[nH]n2c1=O	Vc quorum ag-1 16.7 | Vc quorum ag-2 inactive
COc1cccc(CN(C)CC(=O)N2CCN(S(=O)(=O)c3ccccc3)CC2)c1	none
COc1cc2c(cc1OC)[C@@]13CCN4CC5=CCO[C@H]6CC(=O)N2[C@H]1[C@H]6[C@H]5C[C@H]43	none
COc1ccc(Cl)cc1NC(=O)COC(=O)c1ccc(C)o1	none (no result: Vc quorum ag-1) | Vc quorum ag-2 inactive | HeLa 24h tox inactive
CC(C(=O)NN=C(c1ccccc1)c1ccccc1)N1CCCC1 (stereo not drawn)	none
Brc1ccc2nc(-c3c[nH]c4ccccc34)cn2c1	none
N#Cc1nc(-c2ccc(OCc3ccc(Cl)cc3)cc2)oc1NCc1cccnc1	Vc quorum ag-1 16.7 | Vc quorum ag-2 inactive
CC(C)CCOc1cccc(OCC(=O)N(C)C2CCS(=O)(=O)C2)c1 (stereo not drawn)	none | Vc quorum ag-2 inactive
CN(C)C1(CNC(=O)Nc2ccccc2)CCCCC1	none
CC(C)CNC(=O)c1c2c(nc3ccccc13)-c1ccccc1CC2	Vc quorum ag-1 16.7 | Vc quorum ag-2 inactive
COc1ccc(S(=O)(=O)N2CCSC2c2ccc(N)cc2)cc1 (stereo not drawn)	none | Vc quorum ag-2 inactive
Cc1ccc(S(=O)(=O)c2c(C)cc(C)[nH]c2=O)c(C)c1	none
NS(=O)(=O)c1cc(C(=O)OCC(=O)NC2CCCCCCC2)ccc1Cl	none | Vc quorum ag-2 inactive
COc1ccccc1NC(=O)COC(=O)c1ccc(C)cc1	none (no result: FBA Mtb inh, Vc quorum ag-1, CCHF vOTU inh, GDH-TPI counter) | HeLa 24h tox inactive
Cc1ccc(S(=O)(=O)NCc2cccnc2)cc1C(=O)NC1CCCCC1	none | Vc quorum ag-2 inactive
COc1ccc(Cn2c(N)c(C(=O)NCc3ccco3)c3nc4ccccc4nc32)cc1OC	none
COc1ccc(C(=O)O)cc1S(=O)(=O)Nc1cccc(C(F)(F)F)c1	Vc quorum ag-1 17 | Vc quorum ag-2 inactive
Cc1ccc(S(=O)(=O)N2Cc3ccccc3CC2C(=O)Nc2ccc3c(c2)OCO3)cc1 (stereo not drawn)	none | Vc quorum ag-2 inactive
Cc1ccc(S(=O)(=O)N(CCCO)CC(O)CON=C2c3ccccc3-c3ccccc32)cc1 (stereo not drawn)	none
Cc1cc(=O)[nH]c(CN2CCC(c3ccccc3)CC2)n1	none (no result: Vc quorum ag-1) | Vc quorum ag-2 inactive
COc1ccc(N2CC(C(=O)Nc3cc(C(F)(F)F)ccc3N3CCCC3)CC2=O)c(OC)c1 (stereo not drawn)	none | Vc quorum ag-2 inactive
C=CCNC(=O)CCCOc1ccc(C)cc1	Vc quorum ag-1 35.2 | Vc quorum ag-2 inactive
Cc1cc(C(C)(C)C)oc1C(=O)OCC(=O)NC1CCCCC1	Vc quorum ag-1 145 | Vc quorum ag-2 inactive
CCn1nnnc1NCc1ccc(N2CCCC2)cc1	none (no result: Vc quorum ag-1) | Vc quorum ag-2 inactive | HeLa 24h tox inactive
Cc1ccccc1OC(C)c1nc(-c2ccccc2)no1 (stereo not drawn)	none | Vc quorum ag-2 inactive
COC(=O)C1CCN(C(=O)CN(C)Cc2ccc(C(C)(C)C)cc2)CC1	Vc quorum ag-1 41 | Vc quorum ag-2 inactive
Cc1cc(COc2ccccc2O)on1	none | Vc quorum ag-2 inactive
COc1ccc(OC)c(S(=O)(=O)N2CCC(C(=O)N3CCc4ccccc4C3)CC2)c1	none | Vc quorum ag-2 inactive
Cc1c(Cl)cccc1-n1cnc(=O)c2ccccc21	none | HeLa 24h tox inactive
CCn1cc(C(=O)N[C@@H](CC(C)C)C(=O)NCCCn2ccnc2)c(=O)c2cc3c(cc21)OCO3	none
Cc1ccc(C(=O)C[n+]2ccccc2)cc1	none
C=CCn1c2ccccc2n2nc(C)c(=O)nc12	none
CC(C)(C)c1ccc(OCCC(=O)OCC(=O)NC(=O)NC2CCCC2)cc1	none
O=C(O)c1ccc(N=Cc2c(O)n(Cc3ccc(F)cc3)c(=O)[nH]c2=O)cc1	none
Cc1cccc(C(=O)N2CCC(c3nc(-c4ccc(S(=O)(=O)N5CCOCC5)cc4)no3)CC2)c1	none
COc1ccc(C2NC(=O)c3n[nH]c(C)c32)c(OC)c1 (stereo not drawn)	none
Cn1c(-c2ccsc2)c(-c2cccs2)c2cc(-c3ccc4[nH]ccc4c3)ccc21	none
CC(C)C(=O)Nc1ccc2c(c1)Cc1cc(NC(=O)C(C)C)ccc1-2	none
O=C(NCCN1CCOCC1)c1cccc(NS(=O)(=O)c2ccc(Br)cc2)c1	Vc quorum ag-1 23.2 | Vc quorum ag-2 inactive
COc1ccccc1NC(=O)COC(=O)c1cc2ccccc2s1	none (no result: FBA Mtb inh, Vc quorum ag-1, CCHF vOTU inh, GDH-TPI counter) | HeLa 24h tox inactive
O=C(NCc1ccc2c(c1)OCO2)c1ccc(Cl)c(S(=O)(=O)NCc2ccccc2)c1	none
CC1(C)Nc2ccc(O)cc2-c2c1ssc2=S	none | Vc quorum ag-2 inactive
FC(F)(F)c1ccc(Cl)c(-n2c(-c3ccco3)n[nH]c2=S)c1	none
C=CCN1[C@H](CC(C)C)COc2cc(N3CCSCC3)ccc2S1(=O)=O	none (no result: FBA Mtb inh, Vc quorum ag-1, GDH-TPI counter)
COc1ccc2c(c1OC)C(=O)N(c1nccs1)C2	none | Vc quorum ag-2 inactive
C1CCC(Nc2nnnn2C2CCCCC2)CC1	none
Cc1cc(NC2CCCCC2)nc(-c2ccccc2O)n1	Vc quorum ag-1 16.7 | Vc quorum ag-2 inactive
CCOC(=O)c1ccccc1NC(=O)C1=COCCO1	none
COc1cccc(OCC(=O)NC2CCCCC2)c1	Vc quorum ag-1 36.9 | Vc quorum ag-2 inactive
CN(Cc1cccs1)c1nc(-c2cccnc2)nc2ccccc12	none
CCOc1ccc2nc(NCCCNC(=O)c3cc(OC)c(OC)c(OC)c3)c(C#N)cc2c1	none
Cc1cc(NS(=O)(=O)c2ccc(NC(=O)c3ccco3)cc2)nc(C)n1	none
COCC(=O)N(CCc1ccc(OC)c(OC)c1)Cc1nc2ccccc2c(=O)[nH]1	none
CNC(=S)/N=C(\Nc1ccc(C)cc1)c1ccccc1	none
CC(=O)Nc1ccc(CNc2nc3cc(-c4ccc(F)cc4)sc3c(=O)n2C)cc1	none
Cc1cccc(Nc2ccccc2C(=O)OCC(=O)N2CCOCC2)c1C	none
Cn1c(=O)oc2cc(S(=O)(=O)N3CCc4ccccc4C3)ccc21	none (no result: CCHF vOTU inh)
CC(OC(=O)c1cccnc1)C(=O)NCc1ccc2c(c1)OCO2 (stereo not drawn)	none
CC(C)(C)OC(=O)[C@H](Cc1ccccc1)NC(=O)c1ncn2c1c(=O)[nH]c1ccc(Br)cc12	none
COC(=O)c1ccc(CSc2nnc3c(Cl)cc(Cl)cn23)o1	Vc quorum ag-1 34.8 | Vc quorum ag-2 inactive
COC(=O)C(NC(=O)c1ccccc1)=C(C)C	none
Cc1ccc(S(=O)(=O)N2CCN(C(=O)COc3ccc(C)nc3[N+](=O)[O-])CC2)c(C)c1	none
Cc1cc(C)c(S(C)(=O)=O)c(Oc2ccc(C(C)(C)C)cc2)n1	none | Vc quorum ag-2 inactive
COc1ccc2nc(-c3ccccc3)[nH]c(=O)c2c1	none
CC(C)(C)OC(=O)NCCCC(CCCNC(=O)OC(C)(C)C)C(=O)O	none | Vc quorum ag-2 inactive
NC(=O)COc1ccc(NS(=O)(=O)Cc2ccccc2)cc1	none
C=CCN(CC(=O)O)S(=O)(=O)c1ccccc1C(F)(F)F	none
CCOC(=O)c1ccccc1NC(=O)COC(=O)C1=COCCO1	none | Vc quorum ag-2 inactive
